# Data published in PubChem BioAssay.
# Where “and” joins values, the source holds several entries; their conditions need not be identical. Equal entries are not always repeated. For part of these data: Measured potencies and affinities stand elsewhere. Calls of active or inactive are those of the source.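 The calls were made as follows, unless noted: active = compounds whose cell count with miR-34 switched on is under 0.7 times the count with it off; inactive = the rest.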
# How the values were obtained:
# [1] = compounds altering circadian rhythm period length – cell-based, LOPAC library, luminescence reporter (AID 2774; call rule not given here;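 also: values are relative to mean of DMSO wells on each plate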); conditions: circadian reporter cells, at 7 µM, actives lie on both sides
# [2] = tested on: Hepatitis C virus NS3 helicase; test: blockers of NS3h binding to ssDNA – biochemical, fluorescence polarization, LOPAC1280 library, primary screen (AID 687035; in the data active = inhibition above about 37%); conditions: Purified HCV NS3 helicase, Cy5-dT15 ssDNA binding fluorescence polarization; stronger effect = higher value; concentration not given here
# [3] = compounds altering Cy5-DNA-NS3h complex signal – biochemical, LOPAC1280, artefact control for HCV NS3 helicase inhibitor project (AID 687037; call rule not given here); conditions: Cy5-DNA-NS3h complex fluorescence interference counterscreen
# [4] = EMT-state selective cytotoxicity in co-culture – imaging, PC-3E GFP, TEM4-18 mCherry, primary screen (AID 1345086;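 active = compounds killing one labelled cell type while sparing the other, by normalised counts and ratio limits, not self-fluorescent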;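 as to all read-outs here: cells exposed to compound for 72 h before imaging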;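 as to red/green cell ratio (normalised): normalised mesenchymal count divided by normalised epithelial count so high means epithelial killing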); conditions: PC-3E GFP / TEM4-18 mCherry co-culture, imaging cell counts, at 1 µM; for red/green cell ratio (normalised): actives lie on both sides, counts scaled to control wells, 1 = unselective
# [5] = viability loss with induced miR-34 in A549 – imaging, A549 dox-inducible miR-34, nuclei and caspase counts, primary screen (AID 1347080); conditions: A549 miR-34 inducible, Hoechst nuclei count, 48 h
# [6] = blockers of cellular phospholipid synthesis – cell-based, LOPAC library, screen 4, primary screen (AID 1347384; call rule not given here); conditions: animal cells, phospholipid biosynthesis inhibition screen; at 10 µM
# [7] = biological target: Mitogen-activated protein kinase 7 (Homo sapiens) (UniProt Q13164); test: Gal4-ERK5 driven luciferase induction – cell-based, HTS, primary screen (AID 1508626;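 active = luciferase signal above three times the same-plate solvent-only control wells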;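 also: luciferase driven by Gal4-ERK5 fusion binding five Gal4 sites before minimal TATA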); conditions: HeLa Gal4-ERK5 transactivation, 18 h, at 5 µM, stronger effect = higher value
# [8] = galactose survival enhancers in mitochondrial complex I cybrids – cell-based, galactose medium, ATP luminescence, primary screen (AID 1645843;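 active = z-score of at least 1.8 in each of two replicates, scored against plate mean and spread of sample wells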;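 also: positive z means more ATP and so rescue of galactose-driven cybrid death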); conditions: complex I mutant cybrid cells, 72 h, stronger effect = higher value
# [9] = blockers of polyQ-driven CASP3 activation – cell-based (AID 1583); conditions: polyglutamine-induced caspase-3 activation, cell assay; stronger effect = higher value;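 tested at 10 µM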
# [10] = yeast 75Q aggregation reduction – 75Q-TubU reporter (AID 1593); conditions: Yeast 75Q polyglutamine aggregation reporter
# [11] = restoration of touch response, mutant HTT neurons – whole organism, C. elegans mechanosensory neurons, N-terminal huntingtin (AID 1599); conditions: C. elegans polyQ-huntingtin mechanosensory neurons, stronger effect = higher value
# [12] = blockers of cytochrome c efflux from mitochondria – biochemical, purified mitochondria (AID 1603); conditions: stronger effect = lower value;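 also: mouse liver mitochondria challenged with calcium chloride; signal normalized to the plate average as 100%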
# [13] = polyglutamine aggregate formation blockers (AID 1604); conditions: polyglutamine-induced protein aggregation inhibition assay; stronger effect = higher value; tested at 2.5 µM
# [14] = glutamate transport activators, MN-1 cells, MN-1 cell line (AID 1612); conditions: MN-1 motor neuron cells, stronger effect = higher value;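 also: tested at 1 µM final; 0% = mean of DMSO vehicle wells on each plate; positive means more glutamate uptake than control and negative means less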
# [15] = 75Q-TubH aggregate inhibition, S. cerevisiae, yeast (AID 1616); conditions: S. cerevisiae 75Q-TubH polyglutamine aggregation suppression; stronger effect = higher value
# [16] = P. berghei load reduction in hepatocytes – cell-based, HepG2, luciferase luminescence, HepG2 viability, primary screen (AID 624349; in the data active = parasite load remaining mostly below about 12%, no sharp cut-off; inactive = mostly above about 10%;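 also: 100% = mean of DMSO negative control wells on the same plate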); conditions: P. berghei liver stage in HepG2, luciferase luminescence, concentration not given here; parasite load remaining: stronger effect = lower value; viability: measured here: HepG2 viability without parasites
# [17] = MELAS cybrid and Rieske KO viability enhancers – cell-based, MELAS cybrids, Rieske KO mouse fibroblasts, CellTiter-Glo, primary screen (AID 1508586;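 active = mean z-score across replicates of 1.96 or higher in either the MELAS or the Rieske mutant cell line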;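 also: z relative to plate mean and SD of compound and empty wells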); conditions: low glucose
# [18] = biological target: NAD(+) hydrolase SARM1 (Homo sapiens) (UniProt Q6SZW1); test: blocking NAD cleavage by SARM1 SAM-TIR – cell lysate, NAD-Glo luminescence (AID 1508614;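 active = compound whose remaining NAD level is above about 45 nM, limit read from the data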;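 also: higher remaining NAD means stronger inhibition of SARM1 NADase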); conditions: SAM-TIR HEK293T lysate NADase, at 1 µM, stronger effect = higher value
# [19] = compounds altering viability of human ES cells (AID 493140; call rule not given here;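 also: cells exposed to compounds for four days before counting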); conditions: human embryonic stem cell survival screen; stronger effect = higher value
# [20] = measured here: epithelial PC-3E GFP cell survival
# [21] = measured here: mesenchymal TEM4-18 mCherry cell survival
# [22] = stronger effect = lower value, cell number ratio, induced over uninduced
# [23] = measured here: relative caspase fold change +Dox/-Dox
# [24] = measured here: total cells with miR-34 induction, stronger effect = lower value
# [25] = measured here: total cells without miR-34 induction
# [26] = MELAS cybrid survival, CellTiter-Glo 48 h, stronger effect = higher value
# [27] = Rieske KO mouse fibroblast survival, CellTiter-Glo 72 h
# Mitogen-activated protein kinase 7 (Homo sapiens), sequence (Q13164 whole entry, looked up, the tested form may be a part): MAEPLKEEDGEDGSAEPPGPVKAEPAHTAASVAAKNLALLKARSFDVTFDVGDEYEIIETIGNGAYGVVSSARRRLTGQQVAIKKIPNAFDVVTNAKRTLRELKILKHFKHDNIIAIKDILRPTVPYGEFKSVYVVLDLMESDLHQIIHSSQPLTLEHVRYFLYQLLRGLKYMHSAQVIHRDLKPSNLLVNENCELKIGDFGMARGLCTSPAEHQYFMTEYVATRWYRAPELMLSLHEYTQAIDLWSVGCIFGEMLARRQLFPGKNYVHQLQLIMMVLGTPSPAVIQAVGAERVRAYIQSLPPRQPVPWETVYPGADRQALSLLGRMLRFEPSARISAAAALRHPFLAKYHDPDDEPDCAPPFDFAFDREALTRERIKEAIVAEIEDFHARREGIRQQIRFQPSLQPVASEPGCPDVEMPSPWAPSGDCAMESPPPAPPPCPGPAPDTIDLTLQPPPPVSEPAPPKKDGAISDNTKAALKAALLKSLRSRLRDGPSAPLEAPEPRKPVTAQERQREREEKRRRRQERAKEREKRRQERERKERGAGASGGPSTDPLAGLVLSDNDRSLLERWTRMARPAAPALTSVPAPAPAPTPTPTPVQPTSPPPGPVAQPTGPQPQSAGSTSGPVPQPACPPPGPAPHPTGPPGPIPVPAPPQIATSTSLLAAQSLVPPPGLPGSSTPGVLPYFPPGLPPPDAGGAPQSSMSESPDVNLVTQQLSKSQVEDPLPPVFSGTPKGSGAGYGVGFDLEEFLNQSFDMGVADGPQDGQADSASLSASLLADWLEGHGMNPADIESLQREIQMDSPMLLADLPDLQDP
# NAD(+) hydrolase SARM1 (Homo sapiens), sequence (Q6SZW1 whole entry, looked up): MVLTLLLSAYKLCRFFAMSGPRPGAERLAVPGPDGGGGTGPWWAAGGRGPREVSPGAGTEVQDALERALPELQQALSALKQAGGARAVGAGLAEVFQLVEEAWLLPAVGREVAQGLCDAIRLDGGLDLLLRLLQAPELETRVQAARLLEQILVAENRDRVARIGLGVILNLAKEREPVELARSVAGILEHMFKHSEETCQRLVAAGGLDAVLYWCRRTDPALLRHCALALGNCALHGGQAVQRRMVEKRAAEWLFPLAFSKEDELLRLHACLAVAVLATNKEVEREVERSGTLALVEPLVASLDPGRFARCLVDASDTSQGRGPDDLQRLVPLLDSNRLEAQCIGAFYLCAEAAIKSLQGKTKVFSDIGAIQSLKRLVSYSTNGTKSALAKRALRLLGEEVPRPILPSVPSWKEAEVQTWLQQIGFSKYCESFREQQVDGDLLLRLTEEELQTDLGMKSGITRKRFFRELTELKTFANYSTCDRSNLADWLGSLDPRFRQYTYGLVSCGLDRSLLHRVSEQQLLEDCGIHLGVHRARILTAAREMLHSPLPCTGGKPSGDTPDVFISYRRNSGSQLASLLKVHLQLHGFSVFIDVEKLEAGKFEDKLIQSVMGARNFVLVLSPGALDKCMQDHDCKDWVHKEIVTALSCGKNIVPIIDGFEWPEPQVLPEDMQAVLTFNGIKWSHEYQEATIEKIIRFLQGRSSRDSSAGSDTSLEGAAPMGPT
structure (smiles),measurement,setting,value
N=C(N)SCCN,period change,[1],-0.04 h (inactive)
same,inhibition,[2],-3% (inactive)
same,fluorescence ratio (interference),[3],1 (inactive)
same,red/green cell ratio (normalised),[4],0.88 (inactive)
same,normalised cell number,[4]; [20],1.12
same,normalised cell number,[4]; [21],0.98
same,fold change,[5]; [22],0.958 (inactive) and 1.11 (inactive)
same,fold change,[5]; [23],2.51 and 0.757
same,cell count,[5]; [24],9240 and 6110
same,cell count,[5]; [25],9640 and 5490
same,outcome,[6],inactive
same,luciferase signal,[7],96 AU (inactive)
same,z-score,[8],-0.855 (inactive)
CO[C@@]12[C@@H]3NC3CN1C1=C(C(=O)C(N)=C(C)C1=O)[C@@H]2COC(N)=O (stereo partly drawn),inhibition,[9],-29.8%
same,score,[10],2
same,rescue above control,[11],0
same,cytochrome c release ratio,[12],1
same,inhibition of aggregation,[13],29.2%
same,glutamate uptake change,[14],0.5%
same,aggregation suppression score,[15],1.38
same,parasite load remaining,[16],0.12% (inactive)
same,viability,[16],22.5%
same,red/green cell ratio (normalised),[4],1.09 (inactive)
same,normalised cell number,[4]; [20],1.03
same,normalised cell number,[4]; [21],1.13
same,fold change,[5]; [22],0.986 (inactive)
same,fold change,[5]; [23],0.958
same,cell count,[5]; [24],1840
same,cell count,[5]; [25],1870
COC1CC2CCC(C)C(O)(O2)C(=O)C(=O)N2CCCCC2C(=O)OC(C(C)CC2CCC(O)C(OC)C2)CC(=O)C(C)/C=C(\C)C(O)C(OC)C(=O)C(C)CC(C)/C=C/C=C/C=C/1C (stereo not drawn),parasite load remaining,[16],60.9% (inactive)
same,viability,[16],98.1%
same,red/green cell ratio (normalised),[4],1.36 (inactive)
same,normalised cell number,[4]; [20],0.36
same,normalised cell number,[4]; [21],0.49
same,fold change,[5]; [22],0.865 (inactive)
same,fold change,[5]; [23],3.67
same,cell count,[5]; [24],7720
same,cell count,[5]; [25],8920
CN(C)CC(c1ccc(O)cc1)C1(O)CCCCC1 (stereo not drawn),red/green cell ratio (normalised),[4],1 (inactive)
same,normalised cell number,[4]; [20],0.79
same,normalised cell number,[4]; [21],0.79
same,fold change,[5]; [22],0.982 (inactive) and 0.891 (inactive) and 0.889 (inactive)
same,fold change,[5]; [23],0.639 and 1.05 and 1.37
same,cell count,[5]; [24],9600 and 8680
same,cell count,[5]; [25],9780 and 9740 and 9750
same,z-score,[17]; [26],-0.237 (inactive) and -0.203 (inactive)
same,z-score,[17]; [27],-0.123 and -0.139
same,remaining NAD,[18],10 nM (inactive)
CN1C2CCCC1CC(NC(=O)c1nn(C)c3ccccc13)C2 (stereo not drawn),fluorescence ratio (interference),[3],1 (inactive)
same,red/green cell ratio (normalised),[4],0.96 (inactive)
same,normalised cell number,[4]; [20],0.99
same,normalised cell number,[4]; [21],0.95
same,fold change,[5]; [22],0.966 (inactive) and 0.87 (inactive)
same,fold change,[5]; [23],1.65 and 2.43
same,cell count,[5]; [24],10200 and 8870
same,cell count,[5]; [25],10600 and 10200
same,outcome,[6],inactive
same,z-score,[8],-0.44 (inactive) and 0.15 (inactive)
Cc1cc(-n2c(=O)[nH]c(=O)n(C)c2=O)ccc1Oc1ccc(SC(F)(F)F)cc1,parasite load remaining,[16],24.3% (inactive)
same,viability,[16],72%
same,red/green cell ratio (normalised),[4],0.98 (inactive)
same,normalised cell number,[4]; [20],1.07
same,normalised cell number,[4]; [21],1.05
same,fold change,[5]; [22],0.875 (inactive) and 0.912 (inactive)
same,fold change,[5]; [23],1.01 and 1.07
same,cell count,[5]; [24],7860 and 10300
same,cell count,[5]; [25],8980 and 11300
same,z-score,[17]; [26],-0.0992 (inactive) and -0.247 (inactive) and 0.135 (inactive)
same,z-score,[17]; [27],-0.203 and -0.144 and -0.234
same,remaining NAD,[18],10 nM (inactive)
same,luciferase signal,[7],136 AU (inactive)
same,z-score,[8],0.65 (inactive)
CCOC(=O)CC(=O)N1CCSC1COc1ccccc1OC (stereo not drawn),red/green cell ratio (normalised),[4],1.03 (inactive)
same,normalised cell number,[4]; [20],0.9
same,normalised cell number,[4]; [21],0.93
same,fold change,[5]; [22],0.901 (inactive) and 0.963 (inactive)
same,fold change,[5]; [23],1.01 and 0.429
same,cell count,[5]; [24],7560 and 7640
same,cell count,[5]; [25],8380 and 7930
same,z-score,[17]; [26],-0.272 (inactive)
same,z-score,[17]; [27],-0.0679
same,remaining NAD,[18],10 nM (inactive)
COc1cccc2c1C(=O)c1c(O)c3c(c(O)c1C2=O)C[C@@](O)(C(=O)CO)C[C@@H]3OC1C[C@H](N)[C@H](O)[C@H](C)O1 (stereo partly drawn),parasite load remaining,[16],18.8% (inactive)
same,viability,[16],53.1%
same,red/green cell ratio (normalised),[4],2.27 (inactive)
same,normalised cell number,[4]; [20],0.17
same,normalised cell number,[4]; [21],0.39
same,fold change,[5]; [22],0.907 (inactive)
same,fold change,[5]; [23],1.04
same,cell count,[5]; [24],1130
same,cell count,[5]; [25],1250
NCCCNCCCCNCCCN,period change,[1],-0.16 h (inactive)
same,inhibition,[2],-1% (inactive)
same,fluorescence ratio (interference),[3],1 (inactive)
same,red/green cell ratio (normalised),[4],1.05 (inactive)
same,normalised cell number,[4]; [20],0.96
same,normalised cell number,[4]; [21],1
same,fold change,[5]; [22],0.928 (inactive)
same,fold change,[5]; [23],0.993
same,cell count,[5]; [24],10300
same,cell count,[5]; [25],11100
same,outcome,[6],inactive
same,z-score,[8],-0.2 (inactive)
O=C(O)C1=CC(=C(c2ccc(O)c(C(=O)O)c2)c2ccc(O)c(C(=O)O)c2)C=CC1=O,period change,[1],-0.145 h (inactive)
same,inhibition,[2],96% (active)
same,fluorescence ratio (interference),[3],1 (inactive)
same,red/green cell ratio (normalised),[4],1.1 (inactive)
same,normalised cell number,[4]; [20],1.19
same,normalised cell number,[4]; [21],1.31
same,fold change,[5]; [22],1.06 (inactive)
same,fold change,[5]; [23],1.49
same,cell count,[5]; [24],8760
same,cell count,[5]; [25],8290
same,outcome,[6],inactive
same,luciferase signal,[7],12 AU (inactive)
same,z-score,[8],5.43 (active)
O=C(O)[C@H]1/C(=C/CO)O[C@@H]2CC(=O)N21,parasite load remaining,[16],50.6% (inactive)
same,viability,[16],103%
same,red/green cell ratio (normalised),[4],1.31 (inactive)
same,normalised cell number,[4]; [20],0.86
same,normalised cell number,[4]; [21],1.13
same,fold change,[5]; [22],0.901 (inactive)
same,fold change,[5]; [23],3.53
same,cell count,[5]; [24],11900
same,cell count,[5]; [25],13200
same,z-score,[17]; [26],-0.304 (inactive)
same,z-score,[17]; [27],-1.19
same,remaining NAD,[18],10 nM (inactive)
same,luciferase signal,[7],76 AU (inactive)
CN1CCN(C(c2ccccc2)c2ccc(Cl)cc2)CC1 (stereo not drawn),inhibition,[9],9.79%
same,score,[10],1.32
same,rescue above control,[11],0
same,cytochrome c release ratio,[12],1.15
same,inhibition of aggregation,[13],65.4%
same,glutamate uptake change,[14],11.5%
same,aggregation suppression score,[15],0.963
same,survival,[19],1.83 (inactive)
same,parasite load remaining,[16],76% (inactive) and 58.1% (inactive)
same,viability,[16],93.1% and 88.3%
same,red/green cell ratio (normalised),[4],1.15 (inactive)
same,normalised cell number,[4]; [20],1.09
same,normalised cell number,[4]; [21],1.26
same,fold change,[5]; [22],0.825 (inactive) and 0.923 (inactive)
same,fold change,[5]; [23],1.22 and 0.572
same,cell count,[5]; [24],7440 and 10400
same,cell count,[5]; [25],9010 and 11300
same,z-score,[17]; [26],0.513 (inactive)
same,z-score,[17]; [27],1.23
same,remaining NAD,[18],10 nM (inactive)
same,luciferase signal,[7],100 AU (inactive)
N[C@H]1CONC1=O,period change,[1],-0.055 h (inactive)
same,survival,[19],1.5 (inactive)
same,parasite load remaining,[16],74% (inactive)
same,viability,[16],71%
same,inhibition,[2],0% (inactive)
same,fluorescence ratio (interference),[3],1 (inactive)
same,red/green cell ratio (normalised),[4],0.88 (inactive)
same,normalised cell number,[4]; [20],1.18
same,normalised cell number,[4]; [21],1.03
same,fold change,[5]; [22],1.03 (inactive) and 0.935 (inactive) and 0.898 (inactive)
same,fold change,[5]; [23],1.58 and 1.14 and 0.652
same,cell count,[5]; [24],10600 and 9010 and 9280
same,cell count,[5]; [25],10300 and 9640
same,outcome,[6],inactive
same,z-score,[17]; [26],-0.786 (inactive)
same,z-score,[17]; [27],-1.27
same,remaining NAD,[18],10 nM (inactive)
same,z-score,[8],-0.18 (inactive)
